Compounds without any hit were thinned out: in the full panel of roughly 83,000, 20% have a hit.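 Interpretation: 100, growth as untreated; towards 0, rising growth inhibition; 0, no net growth; 0 to -100, cell death. Compounds scoring below 10 were considered active.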 Active and inactive are the calls of the source.
Assays:
Test in all cases: NCI-60 one-dose screen, 48 h (100 = growth as untreated, 0 = no growth, -100 = all killed)
[1] = tested on: NCI-H23 lung; conditions: 10 µM unless noted
[2] = tested on: NCI-H322M lung; conditions: 10 µM unless noted
[3] = tested on: HOP-62 NSCLC; conditions: 10 µM unless noted
[4] = tested on: NCI-H460 lung; conditions: 10 µM unless noted
[5] = tested on: HOP-92 NSCLC; conditions: 10 µM unless noted
[6] = tested on: A549/ATCC NSCLC; conditions: 10 µM unless noted
[7] = tested on: 786-0 renal; conditions: 10 µM unless noted
[8] = tested on: COLO 205 colon; conditions: 10 µM unless noted
[9] = tested on: DU-145 prostate; conditions: 10 µM unless noted
[10] = tested on: K-562 leukemia; conditions: 10 µM unless noted
[11] = tested on: MALME-3M melanoma; conditions: 10 µM unless noted
[12] = tested on: MDA-MB-231 breast; conditions: 10 µM unless noted
[13] = tested on: RXF 393 renal; conditions: 10 µM unless noted
[14] = tested on: SF-268 CNS; conditions: 10 µM unless noted
[15] = tested on: SF-295 CNS; conditions: 10 µM unless noted
[16] = tested on: SF-539 CNS; conditions: 10 µM unless noted
[17] = tested on: UACC-257 melanoma; conditions: 10 µM unless noted
[18] = tested on: M14 melanoma; conditions: 10 µM unless noted
[19] = tested on: NCI-H522 lung; conditions: 10 µM

Measured: growth

O=[N+]([O-])c1ccc2nc(N/N=C/c3ccc(O)cc3)sc2c1
inactive: [1] 73.3% | [2] 58.8% | [3] 68.7% | [4] 48.5% | [5] 58.9% | [6] 30.7% | [7] 50.9% | [8] 89.9% | [9] 60.1% | [10] 31.6% | [11] 65% | [12] 82.9% | [13] 103% | [14] 64.1% | [15] 86.7% | [16] 49.5% | [17] 66.6% | [18] 83%

COc1cc2cc(Oc3ccc(NC(=O)Nc4cccc(C(F)(F)F)c4)cc3)c(C)nc2cc1OCCN1CCCCC1
inactive: [5] 23.4%
active: [1] -75.4% | [2] -14.5% | [3] -68.8% | [4] -84.2% | [6] -56.2% | [7] -83.7% | [8] -74.9% | [9] -94.1% | [10] -49.7% | [11] -88.5% | [12] -86.8% | [13] -70.6% | [14] -78.4% | [15] -57.4% | [16] -92.4% | [17] -68.9% | [18] -64.1%

c1ccc2cc(-c3n(Cc4ccc5ccccc5n4)c4ccccc4[n+]3Cc3ccc4ccccc4n3)ccc2c1
inactive: [9] 13.3%
active: [1] -16.5% | [2] 7.73% | [3] -7% | [4] -57.3% | [5] -31.6% | [6] 6.23% | [7] 5.11% | [8] -66.7% | [10] -6.05% | [11] -32.9% | [12] -21% | [13] -18.8% | [14] -3.09% | [15] -13.7% | [16] 0.28% | [17] -14.2% | [18] -8.82%

O=C1CC(c2ccsc2)c2snc(-c3ccc(Cl)cc3)c2N1 (stereo not given)
active: [8] -42.8%
inactive: [1] 35.9% | [2] 55.7% | [3] 37.2% | [4] 10.6% | [5] 51.1% | [6] 35.1% | [7] 39.6% | [9] 19.4% | [10] 16.4% | [11] 37.7% | [12] 90% | [13] 25.4% | [14] 56.1% | [15] 17.1% | [16] 32.4% | [17] 50% | [18] 13.9%

COc1ccc(S(=O)(=O)ON=C2C=C(C)C(=O)C(C)=C2)cc1
inactive: [1] 98.2% | [2] 103% | [3] 106% | [4] 106% | [5] 59.4% | [6] 105% | [7] 93.1% | [8] 89.2% | [9] 101% | [10] 48.7% | [11] 102% | [12] 62.5% | [13] 81.6% | [14] 92.6% | [15] 93% | [16] 94% | [17] 98.6% | [18] 99.9%

CC1CCCCN1S(=O)(=O)c1ccc(CN=C=S)cc1 (stereo not given)
active: [10] 9.18%
inactive: [1] 97.1% | [2] 96.6% | [3] 108% | [4] 88.4% | [5] 60.8% | [6] 102% | [7] 55.9% | [8] 52.8% | [9] 63.8% | [11] 87.1% | [12] 51.1% | [13] 51.9% | [14] 91.1% | [15] 99.6% | [16] 78.3% | [17] 79.9% | [18] 42%

CN(C)c1ccc(/C=C(\C#N)c2cc3ccccc3n2C)cc1
inactive: [1] 34.6% | [2] 49.7% | [3] 62.1% | [5] 72.5% | [6] 24.6% | [7] 38.6% | [9] 10.9% | [11] 56.9% | [12] 20.1% | [13] 10.5% | [14] 47.5% | [17] 68.9%
active: [4] 5.38% | [8] -17.2% | [10] 7.77% | [15] 7.63% | [16] -12.5% | [18] 8.17%

O=c1[nH]c(=O)n(Cc2ccc(F)cc2)cc1F
inactive: [1] 105% [50 µM] | [2] 107% [50 µM] | [3] 109% [50 µM] | [4] 108% [50 µM] | [5] 108% [50 µM] | [6] 96% [50 µM] | [7] 105% [50 µM] | [8] 115% [50 µM] | [9] 110% [50 µM] | [10] 86.7% [50 µM] | [11] 101% [50 µM] | [12] 101% [50 µM] | [13] 111% [50 µM] | [14] 99.1% [50 µM] | [15] 101% [50 µM] | [16] 100% [50 µM] | [17] 83.9% [50 µM] | [18] 109% [50 µM]

COc1cc2cc(Oc3ccc(NC(=O)Nc4ccc(Cl)c(C(F)(F)F)c4)cc3)c(C)nc2cc1OCCN1CCCCC1
inactive: [3] 85.6% | [5] 37.4% | [13] 44.2% | [15] 57.5%
active: [1] -80.4% | [2] 8.09% | [4] -82% | [6] -54.4% | [7] -89.3% | [8] -81.4% | [9] -85.2% | [10] -48.1% | [11] -78.4% | [12] -87.2% | [14] 3.42% | [16] -89.8% | [17] -49.4% | [18] -67.4%

c1ccc(-c2n(Cc3ccc4ccccc4n3)c3ccccc3[n+]2Cc2ccc3ccccc3n2)cc1
active: [1] -5.45% | [3] -1.08% | [4] 1.2% | [5] -18.8% | [8] -69.2% | [10] 2.99% | [11] -24.6% | [12] -13.1% | [13] -4.06% | [14] 5.9% | [15] -9.19% | [16] 7.88% | [17] -2.75% | [18] -14.9%
inactive: [2] 14.3% | [6] 13.7% | [7] 11.9% | [9] 17.5%

Cc1cc(=O)oc2c1ccc1oc(C(=O)c3ccccc3)c(C)c12
inactive: [1] 82.1% | [2] 112% | [3] 115% | [4] 85% | [5] 105% | [6] 93.8% | [7] 99.5% | [8] 93.5% | [9] 98.5% | [10] 49.2% | [11] 113% | [12] 76.3% | [13] 99.8% | [14] 122% | [15] 55.8% | [16] 92.5% | [17] 100% | [18] 77.2%

Cc1ccccc1-n1nnc(C(=O)Nc2ccc(-c3ccccc3)cn2)c1C
inactive: [1] 38.1% [50 µM] | [2] 81.3% [50 µM] | [3] 93.7% [50 µM] | [4] 61.9% [50 µM] | [5] 74.3% [50 µM] | [6] 29.8% [50 µM] | [7] 62.1% [50 µM] | [8] 40.2% [50 µM] | [9] 54.3% [50 µM] | [10] 26.5% [50 µM] | [11] 39.6% [50 µM] | [12] 63.1% [50 µM] | [13] 74.7% [50 µM] | [14] 68.7% [50 µM] | [15] 38.9% [50 µM] | [16] 72.3% [50 µM] | [17] 25.5% [50 µM] | [18] 41.8% [50 µM]

c1ccc(-c2n(Cc3ccc4ccccc4c3)c3ccccc3[n+]2Cc2ccc3ccccc3c2)cc1
active: [1] -20.9% | [2] 3.63% | [3] 4.19% | [4] -82.1% | [5] -40.4% | [6] 5.14% | [7] -94.8% | [8] -70.7% | [9] 4.24% | [10] -35.8% | [11] -57.5% | [12] -49.4% | [13] -39.4% | [14] -61.9% | [15] -47.1% | [16] -16.2% | [17] -21.4% | [18] -75.8%

Nc1nc(-c2ccnc(Cl)c2)nn1-c1nc2ccccc2s1
inactive: [1] 101% | [2] 100% | [3] 99.5% | [4] 107% | [5] 103% | [6] 103% | [7] 109% | [8] 116% | [9] 115% | [10] 112% | [11] 97.3% | [12] 89.5% | [13] 108% | [14] 100% | [15] 101% | [16] 98.5% | [17] 113% | [18] 101%

COc1cc(-c2nc(SC(C)C)nc(Nc3cccc(C)c3)c2C#N)cc(OC)c1OC
inactive: [1] 103% | [2] 107% | [3] 103% | [4] 108% | [5] 106% | [6] 91% | [7] 109% | [8] 109% | [9] 109% | [10] 99.5% | [11] 108% | [12] 99.2% | [13] 127% | [14] 107% | [15] 101% | [16] 107% | [17] 98.9% | [18] 108%

Nc1cccc2c(=S)c3ccccc3[nH]c12
inactive: [1] 95.9% | [2] 92.1% | [3] 82.7% | [4] 95.7% | [5] 98.4% | [6] 108% | [7] 106% | [8] 114% | [9] 113% | [10] 91% | [11] 102% | [12] 68.3% | [13] 95.1% | [14] 92.5% | [15] 97.3% | [16] 96.9% | [17] 99% | [18] 102%

COC(=O)[C@H]1CCCN1C(=O)[C@H]1CCCN1C(=O)[C@@H](Cc1c[nH]c2ccccc12)NC(=S)Nc1cc(C(F)(F)F)cc(C(F)(F)F)c1
inactive: [1] 69.2% | [2] 32.8% | [3] 78.6% | [4] 18.6% | [19] 85.7% | [6] 31% | [7] 62.5% | [8] 38.4% | [9] 51.7% | [10] 34.2% | [11] 47.4% | [12] 44.5% | [13] 56.3% | [14] 36.1% | [16] 74.4% | [17] 75.4% | [18] 44.4%
active: [15] -50.5%

O=C(Nc1ccccc1)Oc1cccc2cccnc12
active: [19] -4.77%
inactive: [1] 87.1% | [2] 138% | [3] 99.6% | [4] 74.8% | [6] 93.3% | [7] 99.9% | [8] 72.1% | [9] 92.9% | [10] 44.9% | [11] 108% | [12] 96.7% | [13] 116% | [14] 87.6% | [15] 83.9% | [16] 95.5% | [17] 75.6% | [18] 57.6%

Nc1nc2c(s1)CCc1c-2c(Br)n(Cc2ccccc2)c1Br
active: [19] -74.9%
inactive: [1] 91.8% | [2] 99.8% | [3] 64.9% | [4] 98.2% | [6] 93.7% | [7] 102% | [8] 85.6% | [9] 109% | [10] 15.4% | [11] 37.8% | [12] 80.9% | [13] 17.9% | [14] 89.1% | [15] 120% | [16] 93.4% | [17] 96.9% | [18] 91.8%

Cc1cc(=O)c2c(C)ccc(C)c2[nH]1
inactive: [1] 100% | [2] 109% | [3] 104% | [4] 111% | [19] 96.2% | [6] 93.1% | [7] 96.4% | [8] 125% | [9] 115% | [10] 109% | [11] 102% | [12] 99.3% | [13] 90.7% | [14] 96.8% | [15] 91.4% | [16] 107% | [17] 80.5% | [18] 97.8%

Reference: PubChem BioAssay (NCI)
